The values below come from publication PMC7862700, “An all-to-all approach to the identification of sequence-specific readers for epigenetic DNA modifications on cytosine”.

Common to all, as to test: DAPPL (digital affinity profiling via proximity ligation, sequencing); 10 mM Tris-HCl pH 7.5, 50 mM NaCl, 1 mM DTT, 4% glycerol, room temperature, 30 min; GST-TFs on glutathione beads, 16-mer random dsDNA library, 0.1% formaldehyde crosslink after washing; high values mean tight binding
The target of one test is T1, FLI1 (Homo sapiens, UniProt Q01543 1-452).
T1 sequence: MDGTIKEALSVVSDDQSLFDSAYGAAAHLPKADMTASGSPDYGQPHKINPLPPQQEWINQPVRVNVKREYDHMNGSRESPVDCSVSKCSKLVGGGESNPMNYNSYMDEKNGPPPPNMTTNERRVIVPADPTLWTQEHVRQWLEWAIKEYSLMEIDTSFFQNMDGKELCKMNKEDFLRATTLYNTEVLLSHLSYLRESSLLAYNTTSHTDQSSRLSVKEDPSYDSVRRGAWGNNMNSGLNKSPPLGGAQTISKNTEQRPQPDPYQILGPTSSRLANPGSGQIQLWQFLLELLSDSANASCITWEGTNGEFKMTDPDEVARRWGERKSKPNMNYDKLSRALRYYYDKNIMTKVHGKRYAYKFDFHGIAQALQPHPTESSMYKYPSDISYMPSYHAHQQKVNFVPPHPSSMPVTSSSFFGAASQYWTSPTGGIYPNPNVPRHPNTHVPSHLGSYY
The following applies: protein: recombinant; tags: N-terminal GST; dsDNA, one strand shown. In a few lines:
(§1)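 After expression in yeast as GST fusions, human transcription factors were bound to glutathione beads, DNA-barcoded and mixed with a tag-only sample. The pools were incubated with 200 nmole of a 16-mer random double-stranded DNA library in Tris/NaCl/DTT/glycerol buffer (30 min, room temperature), washed and crosslinked with 0.1% formaldehyde. Proximity ligation with BsaI/T4 ligase ran for 1 h at 37 °C, before PCR amplification and sequencing on an Illumina NextSeq500. Binding signal is a hexamer's read frequency for a factor divided by its frequency for the tag-only sample.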

A further test deals with T2, ELK1 (Homo sapiens, UniProt P19419 1-428).
T2 sequence: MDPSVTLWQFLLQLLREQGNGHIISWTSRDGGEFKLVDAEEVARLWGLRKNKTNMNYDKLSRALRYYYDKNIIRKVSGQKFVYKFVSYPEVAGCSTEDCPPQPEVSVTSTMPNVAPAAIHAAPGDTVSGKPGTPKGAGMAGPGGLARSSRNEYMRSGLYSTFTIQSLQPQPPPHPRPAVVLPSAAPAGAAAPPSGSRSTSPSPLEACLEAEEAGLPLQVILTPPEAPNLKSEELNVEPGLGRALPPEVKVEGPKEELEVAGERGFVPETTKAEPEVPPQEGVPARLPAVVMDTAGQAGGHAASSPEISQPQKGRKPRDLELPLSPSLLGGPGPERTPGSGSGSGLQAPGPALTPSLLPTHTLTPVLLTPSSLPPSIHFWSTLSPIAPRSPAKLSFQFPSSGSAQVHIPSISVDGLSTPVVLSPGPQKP
The following applies: protein: recombinant; tags: N-terminal GST; dsDNA, one strand shown. In a few lines: as §1

The target in another test is T3, GABPA (Homo sapiens, UniProt Q06546 1-454).
T3 sequence: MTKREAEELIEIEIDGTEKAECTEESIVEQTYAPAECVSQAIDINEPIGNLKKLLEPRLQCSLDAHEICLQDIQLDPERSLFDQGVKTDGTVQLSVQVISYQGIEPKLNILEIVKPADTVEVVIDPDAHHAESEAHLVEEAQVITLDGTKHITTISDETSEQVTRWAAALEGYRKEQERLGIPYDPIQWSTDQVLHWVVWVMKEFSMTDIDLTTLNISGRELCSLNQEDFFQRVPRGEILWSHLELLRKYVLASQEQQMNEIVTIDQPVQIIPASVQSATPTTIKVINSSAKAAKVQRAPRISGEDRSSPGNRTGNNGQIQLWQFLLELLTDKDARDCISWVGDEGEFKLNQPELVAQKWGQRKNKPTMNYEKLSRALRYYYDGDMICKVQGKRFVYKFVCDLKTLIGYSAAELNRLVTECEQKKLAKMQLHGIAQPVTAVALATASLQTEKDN
The following applies: protein: recombinant; tags: N-terminal GST; dsDNA, one strand shown. In a few lines: as §1

A further test concerns the target T4, ERG (Homo sapiens, UniProt P11308 1-479).
T4 sequence: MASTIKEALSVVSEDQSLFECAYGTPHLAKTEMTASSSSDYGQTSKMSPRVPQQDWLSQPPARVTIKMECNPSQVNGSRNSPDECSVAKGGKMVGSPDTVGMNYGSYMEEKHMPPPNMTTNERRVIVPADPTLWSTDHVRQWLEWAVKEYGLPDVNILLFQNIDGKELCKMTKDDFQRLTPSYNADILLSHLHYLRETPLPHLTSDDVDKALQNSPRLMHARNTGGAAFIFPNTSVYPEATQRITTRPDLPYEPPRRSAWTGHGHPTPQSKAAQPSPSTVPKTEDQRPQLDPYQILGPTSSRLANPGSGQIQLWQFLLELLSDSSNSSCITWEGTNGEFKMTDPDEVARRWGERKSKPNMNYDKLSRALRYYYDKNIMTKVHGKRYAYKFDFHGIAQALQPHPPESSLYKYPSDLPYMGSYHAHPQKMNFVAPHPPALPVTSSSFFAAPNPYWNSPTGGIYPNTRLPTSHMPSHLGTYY
The settings on record: protein: recombinant; tags: N-terminal GST; dsDNA, one strand shown. In a few lines:
as §1

The target in another test is ELF1 (Homo sapiens, UniProt P32519 1-619). The settings on record: protein: recombinant; tags: N-terminal GST; dsDNA, one strand shown. In a few lines:
as §1

Another test has as its target T5, EHF (Homo sapiens, UniProt Q9NZC4 1-300).
T5 sequence: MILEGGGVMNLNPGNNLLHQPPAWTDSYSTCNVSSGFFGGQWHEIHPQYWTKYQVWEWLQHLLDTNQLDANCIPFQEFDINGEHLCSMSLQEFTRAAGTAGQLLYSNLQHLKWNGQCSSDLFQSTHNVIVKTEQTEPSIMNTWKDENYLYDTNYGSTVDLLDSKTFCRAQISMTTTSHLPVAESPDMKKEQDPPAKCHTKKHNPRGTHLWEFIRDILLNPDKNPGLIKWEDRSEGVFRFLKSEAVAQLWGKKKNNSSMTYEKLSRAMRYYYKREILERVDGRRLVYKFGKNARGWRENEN
The following applies: protein: recombinant; tags: N-terminal GST; dsDNA, one strand shown. The essentials: as §1

The target in a further test is SPI1 (Homo sapiens, UniProt P17947 1-270). The settings on record: protein: recombinant; tags: N-terminal GST; dsDNA, one strand shown. The essentials:
as §1

A further test concerns the target SPIB (Homo sapiens, UniProt Q01892 1-262). The settings on record: protein: recombinant; tags: N-terminal GST; dsDNA, one strand shown. In a few lines:
as §1

The next test deals with T6, ELK3 (Homo sapiens, UniProt P41970 1-407).
T6 sequence: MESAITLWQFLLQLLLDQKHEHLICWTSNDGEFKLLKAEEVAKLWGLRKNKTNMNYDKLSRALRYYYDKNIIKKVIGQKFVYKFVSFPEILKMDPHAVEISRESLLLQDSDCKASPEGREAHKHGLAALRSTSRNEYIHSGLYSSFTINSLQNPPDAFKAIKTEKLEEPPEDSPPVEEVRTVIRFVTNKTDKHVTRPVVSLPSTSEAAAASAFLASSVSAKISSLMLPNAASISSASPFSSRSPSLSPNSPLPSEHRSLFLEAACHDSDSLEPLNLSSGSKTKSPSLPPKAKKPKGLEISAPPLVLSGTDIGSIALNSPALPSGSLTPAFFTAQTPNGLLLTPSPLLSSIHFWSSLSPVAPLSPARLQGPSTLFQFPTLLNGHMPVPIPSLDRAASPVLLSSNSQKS
The settings on record: protein: recombinant; tags: N-terminal GST; dsDNA, one strand shown. The essentials: as §1

The target in a further test is T7, FEV (Homo sapiens, UniProt Q99581 1-238).
T7 sequence: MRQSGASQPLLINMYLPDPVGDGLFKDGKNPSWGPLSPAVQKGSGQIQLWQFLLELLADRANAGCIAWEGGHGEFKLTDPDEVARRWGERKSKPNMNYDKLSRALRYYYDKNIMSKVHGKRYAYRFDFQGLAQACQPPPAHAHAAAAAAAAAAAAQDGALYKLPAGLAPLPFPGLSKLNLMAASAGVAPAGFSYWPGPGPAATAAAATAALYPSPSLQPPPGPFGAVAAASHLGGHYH
The following applies: protein: recombinant; tags: N-terminal GST; dsDNA, one strand shown. In a few lines: as §1

In another test the target is ETV5 (Homo sapiens, UniProt P41161 1-510). The following applies: protein: recombinant; tags: N-terminal GST; dsDNA, one strand shown. The essentials: as §1
The next test has as its target HSF1 (Homo sapiens, UniProt Q00613 1-529). The settings on record: protein: recombinant; tags: N-terminal GST; chain copies: 3; dsDNA, one strand shown. In a few lines: as §1
In another test the target is T8, SPIC (Homo sapiens, UniProt Q8N5J4 1-248).
T8 sequence: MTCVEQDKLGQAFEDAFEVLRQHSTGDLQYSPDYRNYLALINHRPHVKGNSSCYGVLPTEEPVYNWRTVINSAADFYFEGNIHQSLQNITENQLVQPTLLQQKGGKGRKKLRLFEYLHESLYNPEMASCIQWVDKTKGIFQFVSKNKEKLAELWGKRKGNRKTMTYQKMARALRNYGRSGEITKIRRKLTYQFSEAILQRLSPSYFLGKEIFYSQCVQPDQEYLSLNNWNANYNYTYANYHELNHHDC
The following applies: protein: recombinant; tags: N-terminal GST; dsDNA, one strand shown. The essentials:
as §1

The target in the next test is ELF4 (Homo sapiens, UniProt Q99607 1-663). The following applies: protein: recombinant; tags: N-terminal GST; dsDNA, one strand shown. The essentials:
as §1

In the next test the target is T9, ELK4 (Homo sapiens, UniProt P28324-2 1-405).
T9 sequence: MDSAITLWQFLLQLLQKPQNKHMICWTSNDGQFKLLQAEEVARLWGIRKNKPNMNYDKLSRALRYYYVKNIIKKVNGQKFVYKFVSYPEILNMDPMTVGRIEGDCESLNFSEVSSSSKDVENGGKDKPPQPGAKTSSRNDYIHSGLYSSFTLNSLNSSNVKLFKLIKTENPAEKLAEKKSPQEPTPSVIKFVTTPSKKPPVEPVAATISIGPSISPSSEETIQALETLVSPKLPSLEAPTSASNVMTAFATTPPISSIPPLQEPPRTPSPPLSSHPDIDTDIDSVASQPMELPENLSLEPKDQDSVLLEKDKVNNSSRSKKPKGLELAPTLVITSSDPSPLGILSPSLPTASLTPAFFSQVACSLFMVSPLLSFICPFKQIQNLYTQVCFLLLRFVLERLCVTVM
The settings on record: protein: recombinant; tags: N-terminal GST; dsDNA, one strand shown. The essentials: as §1

The next test has as its target T10, ETV2 (Homo sapiens, UniProt O00321 1-342).
T10 sequence: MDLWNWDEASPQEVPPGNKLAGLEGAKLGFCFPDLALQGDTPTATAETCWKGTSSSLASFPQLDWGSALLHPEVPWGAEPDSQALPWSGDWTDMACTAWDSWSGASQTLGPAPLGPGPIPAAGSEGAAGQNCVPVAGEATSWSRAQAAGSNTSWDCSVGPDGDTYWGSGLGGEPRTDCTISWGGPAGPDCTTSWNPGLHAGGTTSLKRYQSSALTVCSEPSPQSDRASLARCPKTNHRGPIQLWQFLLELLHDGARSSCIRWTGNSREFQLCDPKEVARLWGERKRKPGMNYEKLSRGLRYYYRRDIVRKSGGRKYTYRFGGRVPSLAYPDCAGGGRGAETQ
The following applies: protein: recombinant; tags: N-terminal GST; dsDNA, one strand shown. The essentials:
as §1

The target in another test is T11, ELF3 (Homo sapiens, UniProt P78545 1-371).
T11 sequence: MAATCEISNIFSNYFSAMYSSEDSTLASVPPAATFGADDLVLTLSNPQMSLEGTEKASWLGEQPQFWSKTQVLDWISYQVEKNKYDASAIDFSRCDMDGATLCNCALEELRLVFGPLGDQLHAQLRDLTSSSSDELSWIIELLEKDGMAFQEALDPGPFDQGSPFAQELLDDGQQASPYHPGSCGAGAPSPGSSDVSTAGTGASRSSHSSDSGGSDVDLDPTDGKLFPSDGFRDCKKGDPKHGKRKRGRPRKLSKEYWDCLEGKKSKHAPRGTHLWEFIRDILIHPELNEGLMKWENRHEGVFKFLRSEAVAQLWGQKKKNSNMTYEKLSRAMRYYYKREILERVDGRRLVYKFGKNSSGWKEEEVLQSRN
The settings on record: protein: recombinant; tags: N-terminal GST; dsDNA, one strand shown. The essentials: as §1

The target in the next test is CRX (Homo sapiens, UniProt O43186 1-299). The following applies: protein: recombinant; tags: N-terminal GST; dsDNA, one strand shown. In a few lines: as §1
Another test has as its target ETV1 (Homo sapiens, UniProt P50549 1-477). The following applies: protein: recombinant; tags: N-terminal GST; dsDNA, one strand shown. In a few lines:
as §1

CRX, sequence (O43186 whole entry): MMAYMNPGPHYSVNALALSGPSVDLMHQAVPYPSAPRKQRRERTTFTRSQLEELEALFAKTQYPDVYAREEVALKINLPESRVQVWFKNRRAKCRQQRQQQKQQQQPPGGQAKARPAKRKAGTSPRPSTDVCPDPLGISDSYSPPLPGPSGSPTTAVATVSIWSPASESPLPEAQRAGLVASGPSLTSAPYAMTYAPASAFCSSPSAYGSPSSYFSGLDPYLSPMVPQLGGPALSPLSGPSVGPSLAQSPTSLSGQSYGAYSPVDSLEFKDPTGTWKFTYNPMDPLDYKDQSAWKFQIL
ETV5, sequence (P41161 whole entry): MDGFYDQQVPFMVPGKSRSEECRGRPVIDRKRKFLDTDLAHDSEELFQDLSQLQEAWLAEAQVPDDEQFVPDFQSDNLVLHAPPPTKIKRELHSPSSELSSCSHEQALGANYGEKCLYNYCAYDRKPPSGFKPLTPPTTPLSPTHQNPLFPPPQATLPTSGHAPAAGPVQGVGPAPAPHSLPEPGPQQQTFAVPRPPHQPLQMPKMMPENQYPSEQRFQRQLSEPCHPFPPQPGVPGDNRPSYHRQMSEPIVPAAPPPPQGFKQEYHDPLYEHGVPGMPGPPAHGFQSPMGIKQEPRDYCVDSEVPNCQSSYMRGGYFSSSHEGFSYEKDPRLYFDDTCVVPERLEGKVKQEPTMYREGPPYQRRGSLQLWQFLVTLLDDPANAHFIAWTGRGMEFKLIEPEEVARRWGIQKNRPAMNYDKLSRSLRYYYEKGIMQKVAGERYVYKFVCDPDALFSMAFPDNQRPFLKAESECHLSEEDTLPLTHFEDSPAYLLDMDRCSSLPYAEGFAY
ELF1, sequence (P32519 whole entry): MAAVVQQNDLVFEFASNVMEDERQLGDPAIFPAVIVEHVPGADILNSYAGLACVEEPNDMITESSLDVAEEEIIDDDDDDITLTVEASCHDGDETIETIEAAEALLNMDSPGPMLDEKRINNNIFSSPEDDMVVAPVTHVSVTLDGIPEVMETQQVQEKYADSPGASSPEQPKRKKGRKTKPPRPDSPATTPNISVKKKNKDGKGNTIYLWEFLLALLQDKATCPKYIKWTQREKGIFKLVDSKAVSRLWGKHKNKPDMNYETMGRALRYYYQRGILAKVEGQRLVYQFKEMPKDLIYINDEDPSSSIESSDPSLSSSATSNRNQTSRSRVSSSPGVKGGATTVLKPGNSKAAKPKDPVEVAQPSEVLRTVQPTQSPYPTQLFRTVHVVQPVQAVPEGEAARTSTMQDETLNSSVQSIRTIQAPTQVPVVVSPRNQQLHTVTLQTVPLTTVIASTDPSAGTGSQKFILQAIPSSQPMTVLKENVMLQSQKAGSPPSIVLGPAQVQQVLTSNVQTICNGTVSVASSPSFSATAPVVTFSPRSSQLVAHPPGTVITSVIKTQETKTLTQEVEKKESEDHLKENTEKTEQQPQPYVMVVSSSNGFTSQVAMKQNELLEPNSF
ELF4, sequence (Q99607 whole entry): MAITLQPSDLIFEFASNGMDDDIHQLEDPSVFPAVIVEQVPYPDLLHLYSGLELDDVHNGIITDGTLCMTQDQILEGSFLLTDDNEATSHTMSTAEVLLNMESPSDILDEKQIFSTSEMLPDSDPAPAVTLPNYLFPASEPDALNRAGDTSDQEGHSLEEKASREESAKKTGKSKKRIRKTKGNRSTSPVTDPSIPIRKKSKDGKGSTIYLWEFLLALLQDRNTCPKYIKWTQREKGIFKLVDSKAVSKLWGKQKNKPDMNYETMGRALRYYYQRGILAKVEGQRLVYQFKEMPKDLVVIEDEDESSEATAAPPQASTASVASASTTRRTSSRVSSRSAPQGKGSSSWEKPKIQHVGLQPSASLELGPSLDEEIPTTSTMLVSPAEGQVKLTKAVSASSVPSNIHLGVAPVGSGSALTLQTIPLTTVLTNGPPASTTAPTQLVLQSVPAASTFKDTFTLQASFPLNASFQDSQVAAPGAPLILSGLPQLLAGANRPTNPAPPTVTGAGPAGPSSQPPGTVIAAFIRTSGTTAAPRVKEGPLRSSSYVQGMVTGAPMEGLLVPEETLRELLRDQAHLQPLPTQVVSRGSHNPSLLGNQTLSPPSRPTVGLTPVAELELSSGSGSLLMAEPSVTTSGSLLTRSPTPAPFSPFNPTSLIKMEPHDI
ETV1, sequence (P50549 whole entry): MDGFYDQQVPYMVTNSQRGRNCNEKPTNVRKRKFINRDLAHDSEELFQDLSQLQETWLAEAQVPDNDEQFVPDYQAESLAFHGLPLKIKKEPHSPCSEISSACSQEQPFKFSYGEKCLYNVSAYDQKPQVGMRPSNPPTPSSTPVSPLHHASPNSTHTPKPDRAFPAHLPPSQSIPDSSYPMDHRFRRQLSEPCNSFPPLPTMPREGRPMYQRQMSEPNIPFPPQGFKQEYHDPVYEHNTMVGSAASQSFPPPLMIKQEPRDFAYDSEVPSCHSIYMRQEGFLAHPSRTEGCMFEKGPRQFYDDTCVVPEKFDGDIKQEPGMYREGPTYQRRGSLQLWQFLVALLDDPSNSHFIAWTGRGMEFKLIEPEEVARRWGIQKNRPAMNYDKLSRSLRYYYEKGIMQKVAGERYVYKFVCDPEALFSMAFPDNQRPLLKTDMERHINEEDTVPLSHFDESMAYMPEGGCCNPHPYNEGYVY
SPIB, sequence (Q01892 whole entry): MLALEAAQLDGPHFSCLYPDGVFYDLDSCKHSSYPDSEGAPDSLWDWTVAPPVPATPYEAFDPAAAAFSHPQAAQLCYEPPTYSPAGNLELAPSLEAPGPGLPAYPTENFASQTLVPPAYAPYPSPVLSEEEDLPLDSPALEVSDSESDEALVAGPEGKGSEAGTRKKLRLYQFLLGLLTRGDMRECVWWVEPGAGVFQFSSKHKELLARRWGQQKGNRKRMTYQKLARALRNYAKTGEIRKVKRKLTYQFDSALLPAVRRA
HSF1, sequence (Q00613 whole entry): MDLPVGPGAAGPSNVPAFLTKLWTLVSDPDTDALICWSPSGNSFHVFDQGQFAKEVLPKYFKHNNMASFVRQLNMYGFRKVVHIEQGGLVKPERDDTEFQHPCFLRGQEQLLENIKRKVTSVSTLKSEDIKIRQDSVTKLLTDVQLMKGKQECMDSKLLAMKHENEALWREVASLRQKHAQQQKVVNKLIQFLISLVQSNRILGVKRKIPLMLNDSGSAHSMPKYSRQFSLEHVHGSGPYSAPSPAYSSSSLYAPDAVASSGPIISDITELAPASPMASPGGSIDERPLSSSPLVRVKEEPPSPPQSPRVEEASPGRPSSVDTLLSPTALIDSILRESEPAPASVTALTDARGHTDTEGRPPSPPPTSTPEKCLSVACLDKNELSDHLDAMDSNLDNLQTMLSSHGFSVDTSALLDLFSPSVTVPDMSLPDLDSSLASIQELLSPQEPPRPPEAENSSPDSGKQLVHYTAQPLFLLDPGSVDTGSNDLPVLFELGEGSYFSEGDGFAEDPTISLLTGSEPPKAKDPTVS

As to GCTCAT, the binding signal was 1.23 fold enrichment (6-mer frequency, TF over GST control) with FLI1; 1.29 fold enrichment (6-mer frequency, TF over GST control) with ELK1; 1.23 fold enrichment (6-mer frequency, TF over GST control) in the test with GABPA; 1.32 fold enrichment (6-mer frequency, TF over GST control) in the test with ERG; 1.36 fold enrichment (6-mer frequency, TF over GST control) with ELF1; 1.26 fold enrichment (6-mer frequency, TF over GST control) in the test with EHF. Further, the binding signal with SPI1 is 1.21 fold enrichment (6-mer frequency, TF over GST control); with SPIB, 1.31 fold enrichment (6-mer frequency, TF over GST control); with ELK3, 1.16 fold enrichment (6-mer frequency, TF over GST control); with FEV, 1.2 fold enrichment (6-mer frequency, TF over GST control); with ETV5, 1.19 fold enrichment (6-mer frequency, TF over GST control); in the test with HSF1, 1.15 fold enrichment (6-mer frequency, TF over GST control). The binding signal is 1.32 fold enrichment (6-mer frequency, TF over GST control) with SPIC; 1.18 fold enrichment (6-mer frequency, TF over GST control) with ELF4; 1.3 fold enrichment (6-mer frequency, TF over GST control) with ELK4; 1.39 fold enrichment (6-mer frequency, TF over GST control) with ETV2; 1.34 fold enrichment (6-mer frequency, TF over GST control) with ELF3; 1.35 fold enrichment (6-mer frequency, TF over GST control) with CRX. Further, the binding signal in the test with ETV1 was 1.22 fold enrichment (6-mer frequency, TF over GST control).
